Laboratory results reported in PubChem BioAssay AID1159580 (chemical genetic matrix, 2015).
“And” between values parts separate entries of the source, which are not always exact repeats. Equal values may be shown once. Out of some 5,500 compounds screened, about 2,000 (36%) were called active. Another 18% or so got no clear call; they are omitted. No stated cut-off is given here; in the data, active means normalized growth mostly below about 0.91 (no sharp cut-off); inconclusive means no clear call, values can overlap the other calls; inactive means mostly above about 0.92. This is one part of the list.

Assay: chemical genetic growth profiling, strain panel (AID 1159580);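 further: tested at 20 µM; growth read once vehicle control cultures reached saturation at 30 °C; 1 = growth at the plate median or of vehicle wells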
Details: S. cerevisiae deletion strains, growth OD
[1] = locus YPL241C, strain CIN2, stronger effect = lower value

Measured: normalized growth

CC(=O)OCC(=O)[C@H]1CCC2C3CCC4=CC(=O)CC[C@]4(C)C3CC[C@@]21C (stereo partly drawn)
inactive: locus YAL021C, strain ccr4, stronger effect = lower value 0.94 | locus YAL026C, strain drs2, stronger effect = lower value 0.978 | locus YAL030W, strain snc1, stronger effect = lower value 0.979 | locus YBL061C, strain skt5, stronger effect = lower value 0.967 | locus YBR009C, strain hhf1, stronger effect = lower value 0.986 | locus YBR021W, strain FUR4, stronger effect = lower value 0.898 | locus YBR023C, strain chs3, stronger effect = lower value 0.94 | locus YBR171W, strain sec66, stronger effect = lower value 0.927 | locus YBR229C, strain ROT2, stronger effect = lower value 0.969 | locus YBR231C, strain swc5, stronger effect = lower value 1 | locus YBR279W, strain paf1, stronger effect = lower value 0.976 | locus YCL011C, strain gbp2, stronger effect = lower value 0.969 | locus YCL016C, strain dcc1, stronger effect = lower value 0.961 | locus YCL029C, strain bik1, stronger effect = lower value 0.957 | locus YCL061C, strain MRC1, stronger effect = lower value 0.984 | locus YCL069W, strain vba3, stronger effect = lower value 0.98 | locus YCR088W, strain abp1, stronger effect = lower value 0.972 | locus YDL005C, strain med2, stronger effect = lower value 0.964 | locus YDL035C, strain GPR1, stronger effect = lower value 0.86 | locus YDL040C, strain nat1, stronger effect = lower value 0.973 | locus YDL101C, strain DUN1, stronger effect = lower value 0.961 | locus YDL185W, strain tfp1, stronger effect = lower value 0.949 | locus YDL192W, strain arf1, stronger effect = lower value 0.935 | locus YDR001C, strain nth1, stronger effect = lower value 0.972 | locus YDR069C, strain doa4, stronger effect = lower value 0.967 | locus YDR101C, strain arx1, stronger effect = lower value 0.954 | locus YDR137W, strain rgp1, stronger effect = lower value 1.11 | locus YDR159W, strain sac3, stronger effect = lower value 0.885 | locus YDR195W, strain ref2 1.07 | locus YDR297W, strain sur2, stronger effect = lower value 0.975 | locus YDR318W, strain mcm21, stronger effect = lower value 0.929 | locus YDR334W, strain swr1, stronger effect = lower value 0.971 | locus YDR335W, strain msn5, stronger effect = lower value 0.988 | locus YDR388W, stronger effect = lower value 0.94 | locus YEL003W, strain gim4, stronger effect = lower value 0.994 | locus YEL037C, strain rad23, stronger effect = lower value 0.977 | locus YEL061C, strain CIN8 (second series), stronger effect = lower value 0.977 | locus YEL061C, strain CIN8, stronger effect = lower value 0.944 | locus YER015W, strain faa2, stronger effect = lower value 0.969 | locus YER016W, strain bim1, stronger effect = lower value 0.962 | locus YER110C, stronger effect = lower value 0.943 | locus YER111C, strain swi4, stronger effect = lower value 0.971 | locus YFR010W, strain ubp6, stronger effect = lower value 0.994 | locus YGL078C, strain dbp3, stronger effect = lower value 0.961 | locus YGL086W, strain mad1, stronger effect = lower value 0.934 | locus YGL167C, strain pmr1, stronger effect = lower value 0.951 | locus YGL173C, strain kem1, stronger effect = lower value 0.948 | locus YGL227W, strain vid30, stronger effect = lower value 0.992 | locus YGL240W, strain doc1, stronger effect = lower value 0.95 | locus YGL248W, strain PDE1, stronger effect = lower value 0.927 | locus YGL253W, strain hxk2, stronger effect = lower value 0.919 | locus YHR013C, strain ard1, stronger effect = lower value 0.997 | locus YHR027C, strain rpn1, stronger effect = lower value 0.996 | locus YHR030C, strain SLT2, stronger effect = lower value 0.944 and 1.02 | locus YHR079C, strain IRE1 (second series), stronger effect = lower value 0.956 | locus YHR079C, strain IRE1, stronger effect = lower value 1.02 | locus YHR094C, strain hxt1, stronger effect = lower value 0.956 | locus YHR129C, strain ARP1, stronger effect = lower value 0.944 | locus YHR142W, strain chs7, stronger effect = lower value 0.944 | locus YHR200W, strain rpn10, stronger effect = lower value 0.924 | locus YIL073C, strain SPO22, stronger effect = lower value 0.828 | locus YIL125W, strain kgd1, stronger effect = lower value 0.955 | locus YJL092W, strain hpr5, stronger effect = lower value 0.976 | locus YJL095W, strain BCK1 (second series), stronger effect = lower value 0.965 | locus YJL115W, strain asf1, stronger effect = lower value 0.984 | locus YJL129C, strain trk1, stronger effect = lower value 0.931 | locus YJL134W, strain LCB3, stronger effect = lower value 0.976 | locus YJL154C, strain vps35, stronger effect = lower value 0.98 | locus YJL164C, strain tpk1, stronger effect = lower value 0.978 | locus YJL166W, strain qcr8, stronger effect = lower value 0.989 | locus YJL168C, strain set2, stronger effect = lower value 0.96 | locus YJL187C, strain SWE1 (second series), stronger effect = lower value 0.935 | locus YJR066W, strain TOR1, stronger effect = lower value 0.956 | locus YKL009W, strain mrt4, stronger effect = lower value 0.909 | locus YKL068W, stronger effect = lower value 0.956 | locus YKL085W, strain MDH1 (second series), stronger effect = lower value 0.934 | locus YKL085W, strain MDH1, stronger effect = lower value 0.934 | locus YKL160W, strain elf1, stronger effect = lower value 0.964 | locus YKR026C, strain gcn3, stronger effect = lower value 0.977 | locus YKR091W, strain srl3, stronger effect = lower value 0.98 | locus YLL001W, strain dnm1, stronger effect = lower value 0.985 | locus YLL026W, stronger effect = lower value 0.992 | locus YLL041C, strain sdh2, stronger effect = lower value 0.986 | locus YLR027C, strain aat2, stronger effect = lower value 0.97 | locus YLR039C, strain RIC1, stronger effect = lower value 0.772 | locus YLR058C, strain SHM2, stronger effect = lower value 0.942 | locus YLR102C, strain apc9, stronger effect = lower value 0.956 | locus YLR113W, strain HOG1, stronger effect = lower value 0.951 | locus YLR221C, strain rsa3, stronger effect = lower value 0.972 | locus YLR258W, strain gsy2, stronger effect = lower value 0.958 | locus YLR262C, strain YPT6 (second series), stronger effect = lower value 1.04 | locus YLR262C, strain YPT6, stronger effect = lower value 0.754 | locus YLR268W, strain sec22, stronger effect = lower value 0.919 | locus YLR320W, strain mms22, stronger effect = lower value 0.881 | locus YLR342W, strain FKS1, stronger effect = lower value 0.926 | locus YLR357W, strain rsc2, stronger effect = lower value 1.02 | locus YLR370C, strain arc18, stronger effect = lower value 0.958 | locus YLR371W, strain rom2, stronger effect = lower value 0.966 | locus YLR384C, strain iki3, stronger effect = lower value 0.987 | locus YML016C, strain PPZ1, stronger effect = lower value 0.962 | locus YML120C, strain ndi1, stronger effect = lower value 0.979 | locus YML124C, strain tub3, stronger effect = lower value 0.938 | locus YMR058W, strain fet3, stronger effect = lower value 0.959 | locus YMR078C, strain ctf18, stronger effect = lower value 0.923 | locus YMR125W, strain sto1, stronger effect = lower value 0.986 | locus YMR129W, stronger effect = lower value 0.985 | locus YMR205C, strain PFK2, stronger effect = lower value 0.909 | locus YMR223W, strain ubp8, stronger effect = lower value 0.905 | locus YMR231W, strain pep5, stronger effect = lower value 0.988 | locus YMR307W, strain GAS1, stronger effect = lower value 0.744 | locus YNL067W, strain RPL9B, stronger effect = lower value 0.965 | locus YNL071W, strain lat1, stronger effect = lower value 0.923 | locus YNL153C, strain GIM3, stronger effect = lower value 0.962 | locus YNL183C, strain NPR1, stronger effect = lower value 0.961 | locus YNL209W, strain ssb2, stronger effect = lower value 0.979 | locus YNL233W, strain BNI4, stronger effect = lower value 0.871 | locus YNL248C, strain rpa49, stronger effect = lower value 0.945 | locus YNL250W, strain rad50, stronger effect = lower value 0.978 | locus YNL271C, strain bni1, stronger effect = lower value 0.938 | locus YNL322C, strain KRE1 (second series), stronger effect = lower value 0.951 | locus YNR049C, strain mso1, stronger effect = lower value 0.989 | locus YNR052C, strain pop2, stronger effect = lower value 0.986 | locus YOL012C, strain htz1 1.17 | locus YOR001W, strain rrp6, stronger effect = lower value 0.999 | locus YOR061W, strain CKA2, stronger effect = lower value 0.943 | locus YOR069W, strain VPS5, stronger effect = lower value 0.983 | locus YOR070C, strain gyp1, stronger effect = lower value 0.974 | locus YOR080W, strain dia2, stronger effect = lower value 0.987 | locus YOR083W, strain WHI5, stronger effect = lower value 0.9 | locus YOR106W, strain vam3, stronger effect = lower value 0.941 | locus YOR136W, strain idh2, stronger effect = lower value 0.965 | locus YOR231W, strain MKK1, stronger effect = lower value 0.983 | locus YOR265W, strain rbl2, stronger effect = lower value 0.98 | locus YOR290C, strain snf2, stronger effect = lower value 0.961 | locus YOR316C, strain cot1, stronger effect = lower value 0.947 | locus YPL051W, strain arl3, stronger effect = lower value 0.968 | locus YPL055C, strain LGE1, stronger effect = lower value 0.861 | locus YPL078C, strain atp4, stronger effect = lower value 0.903 | locus YPL106C, strain sse1, stronger effect = lower value 1.04 | locus YPL240C, strain hsp82, stronger effect = lower value 0.982 | [1] 0.963 | locus YPL256C, strain CLN2, stronger effect = lower value 1.01 | locus YPR119W, strain clb2, stronger effect = lower value 0.948 | locus YPR141C, strain kar3, stronger effect = lower value 0.954 | locus YPR163C, strain tif3, stronger effect = lower value 0.916 | strain wtn01, stronger effect = lower value 0.949
0.752 (active) and 0.988 (inactive): locus YJL095W, strain BCK1, stronger effect = lower value
active: locus YAL013W, strain DEP1, stronger effect = lower value 0.886 | locus YDL074C, strain BRE1, stronger effect = lower value 0.777 | locus YDL134C, strain PPH21, stronger effect = lower value 0.826 | locus YDR162C, strain NBP2, stronger effect = lower value 0.78 | locus YDR392W, strain spt3, stronger effect = lower value 0.56 | locus YDR502C, strain sam2, stronger effect = lower value 0.899 | locus YER155C, strain BEM2 (second series), stronger effect = lower value 0.835 | locus YER155C, strain BEM2, stronger effect = lower value 0.92 | locus YER167W, strain BCK2, stronger effect = lower value 0.829 | locus YGR135W, strain pre9, stronger effect = lower value 0.84 | locus YGR252W, strain gcn5, stronger effect = lower value 0.72 | locus YIL066C, strain RNR3, stronger effect = lower value 0.809 | locus YIR030C, strain dcg1, stronger effect = lower value 0.927 | locus YJR043C, strain POL32, stronger effect = lower value 0.797 | locus YKR001C, strain vps1, stronger effect = lower value 0.777 | locus YLR330W, strain CHS5, stronger effect = lower value 0.864 | locus YLR342W, strain FKS1 (second series), stronger effect = lower value 0.726 | locus YLR418C, strain cdc73, stronger effect = lower value 0.691 | locus YML032C, strain rad52, stronger effect = lower value 0.896 | locus YNL298W, strain CLA4, stronger effect = lower value 0.893 | locus YNL307C, strain MCK1, stronger effect = lower value 0.596 | locus YOL147C, strain pex11, stronger effect = lower value 0.93 | locus YOR144C, strain elg1, stronger effect = lower value 0.929 | locus YOR184W, strain ser1, stronger effect = lower value 0.759 | locus YOR270C, strain vph1, stronger effect = lower value 0.734 | locus YPR167C, strain met16, stronger effect = lower value 0.921

C[C@]12C[C@H](O)[C@H]3[C@@H](CCC4=CC(=O)CC[C@@]43C)[C@@H]1CC[C@@H]2C(=O)CO
inactive: locus YAL040C, strain CLN3, stronger effect = lower value 1.05 | locus YDR150W, strain NUM1, stronger effect = lower value 1 | locus YDR363W, strain ESC2, stronger effect = lower value 0.999 | locus YER002W, strain NOP16, stronger effect = lower value 1.01 | locus YGR078C, strain PAC10, stronger effect = lower value 1 | locus YNL175C, strain NOP13, stronger effect = lower value 1.02 | locus YNL197C, strain WHI3, stronger effect = lower value 1.02 | locus YNL224C, strain SQS1, stronger effect = lower value 1.02 | locus YOR083W, strain WHI5 (second series), stronger effect = lower value 1.02 | [1] 1
